Source: PubChem BioAssay AID463212 (Sanford-Burnham Center for Chemical Genomics, 2010)
Hit rate of the full screen: of about 330,000 compounds, about 4,400 (1.3%) were called active. For the sample, actives were picked, then their nearest neighbours and some compounds at random. Unmarked numbers belong to inactive results.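 How the source made its calls: active means growth inhibition of the mutant yeast at or above 50%; inactive means the rest.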

test: growth inhibitors of tim23-1 mutant yeast, primary screen, luminescence, uHTS (AID 463212);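 further: temperature-sensitive mutant grown at 25 °C; plate controls were DMSO-treated mutant yeast for no effect and medium wells lacking yeast for full effect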; details: S. cerevisiae tim23-1 growth, BacTiter-Glo luminescence, 24 h; at 20 µM; hits give high values

Structure (SMILES)	inhibition
COc1ccc(C(=O)ON=C2c3ccccc3-c3ccccc32)cc1OC	0.197%
Cc1ccc(C2CC(=O)NC(SCC(=O)OCc3ccccc3)=C2C#N)o1 (stereo not drawn)	59.1% (active)
COc1cc(CC(=O)N/N=C/c2ccccc2)c([N+](=O)[O-])cc1OC	4.64%
CC(=O)NC(Cc1ccccc1)C(=O)NC1CCN(c2ncccc2[N+](=O)[O-])CC1 (stereo not drawn)	10.9%
COc1ccc2[nH]c(C(=O)N/N=C/c3cc(OC)c(OC)c(OC)c3)cc2c1	20.6%
CC(Oc1ccc2c(-c3ccccc3)cc(=O)oc2c1)C(=O)NC(Cc1c[nH]c2ccccc12)C(=O)O (stereo not drawn)	21%
Cc1cc(N2CCN(C)CC2)nc2ccc(NC(=S)N3CCOCC3)cc12	12.1%
C/C(N)=C(/C#N)C(=O)COC(=O)c1cc(-c2ccc(C)cc2)nc2ccccc12	3.42%
CCCC(C)c1nnc(NC(=O)C2CC(=O)N(c3ccc(OCC)cc3)C2)s1 (stereo not drawn)	16%
O=C(N[C@@H]1C/C=C\C[C@@H](CC(=O)N(CCO)Cc2ccccc2)C(=O)N[C@H](Cc2ccccc2)COC1=O)OCC1c2ccccc2-c2ccccc21	22.7%
O=[N+]([O-])c1ccc2nc(-c3ccccn3)[nH]c2c1	46.5%
Cc1cccc(-c2nnc(SCC(=O)O)n2Cc2ccccc2)c1	1.27%
CCN(C(=O)CSc1nnnn1-c1ccccc1OC)C1CCS(=O)(=O)C1 (stereo not drawn)	-2.5%
Oc1c(CN2CCCC2)cc(COCc2ccccc2)c2cccnc12	12.2%
CCOC(=O)NC(=O)/C(C#N)=C\c1ccccc1	4.67%
C=C1CCC(N(O)c2cc(C)on2)C(=C)CCC2C1CC2(C)C (stereo not drawn)	55.5% (active)
C/C(=N\NC(=O)c1ccc(NS(=O)(=O)c2cccs2)cc1)c1ccc2ccccc2c1	10.6%
COc1cc(/C=N/NC(=O)CCc2n[nH]c(=O)[nH]c2=O)ccc1O	5.73%
O=C(COc1ccccc1F)Nc1nc(-c2ccccn2)cs1	28.7%
O=C(/C=C/c1ccc(Cl)cc1Cl)c1cccnc1	31.1%
Cn1nc(C(F)(F)F)c2cc(C(=O)N3CCOCC3)sc21	3.93%
COc1cccc(CNC(=O)C2CCCN(S(=O)(=O)N3CC(C)CC(C)C3)C2)c1 (stereo not drawn)	27.8%
Cc1ccc(/C(N)=N/OC(=O)COc2ccc(Cl)c(C)c2)cc1	24.2%
O=S(=O)(c1cccc2nonc12)N1CCN(c2cccc(Cl)c2)CC1	22.8%
CN(C)C(=O)c1cc(Br)ccc1Cl	-8.05%

Structure (SMILES)	inhibition
COC1=C(N2CCOCC2)C(=O)c2ccccc2C1=O	2.06%
CCOC(=O)C1CCCN(S(=O)(=O)c2ccc(-n3cnnn3)c(C)c2)C1 (stereo not drawn)	2.62%
O=C(CCc1ccccc1)NNC(=O)COc1ccc(Cl)cc1	7.58%
CCC(=O)N1CCN(c2ccccc2NC(=O)COc2cccc(C)c2C)CC1	13.7%
Cc1cc(C(=O)OC(C)C(=O)NC2CCCCC2C)c(C)o1 (stereo not drawn)	-5.23%
NS(=O)(=O)c1ccc(CCNC(=O)CNC(=O)Cc2ccccc2)cc1	7.58%
CC1=NN(C(=O)c2ccc(Br)cc2)C(O)(c2ccccc2)C1 (stereo not drawn)	29.5%
O=C(Nc1ccccc1)c1nnsc1S(=O)(=O)c1ccc(Cl)cc1	59.8% (active)
O=C(/C=C/c1ccccc1)N/C(=C/c1ccccc1)C(=O)Nc1ccccc1O	19.1%
O=C(Nc1nnc(SCc2c(Cl)cccc2Cl)s1)C1CCCO1 (stereo not drawn)	52.3% (active)
COCCNC(=O)CN1C(=O)CSc2ncccc21	11.6%
O=C(c1ccco1)N1CCN(C(=O)C2CCCN(S(=O)(=O)c3cccc4nsnc34)C2)CC1 (stereo not drawn)	9.26%
O=C(O)c1ccc(S(=O)(=O)N2CCC(Cc3ccccc3)CC2)cc1	-3.54%
COc1ccc(C(C[N+](=O)[O-])n2nc(C)cc2C)cc1 (stereo not drawn)	84.7% (active)
O=C(Nc1ccc(Cl)cc1)Nc1nnc(/C=C/c2ccccc2)s1	-4.19%
Cc1ccc(NC(=O)c2nc[nH]c2C(=O)N2CCCCC2)c(C(=O)c2ccccc2)c1	6.29%
O=C(Nc1ccc(NC(=O)c2ccc3c(c2)OCO3)cc1)c1cccc(Cl)c1	1.12%
COc1ccc(CNC(=O)CCn2cccc2)cc1	6.47%
COCCCNc1nc2ccccc2nc1NS(=O)(=O)c1ccc(F)cc1	21.6%
COc1ccc(C(=O)CCC(=O)Nc2ccc(Cl)cc2)cc1	12.1%
CCCCc1nccn1CCn1ccnc1CCCC	2.76%
O=C(/C=C/c1cccc(C(F)(F)F)c1)N1CCN(c2ccccn2)CC1	37.6%
Cc1ccc(N=Cc2c(O)cc(C)oc2=O)c(C)c1	96.2% (active)
O=C(N/N=C\c1ccc(-c2ccc(Cl)c(Cl)c2)o1)C(=O)N1CCCC1	-5.25%
Cc1ccc(C(=O)Oc2ccc(C(=S)N3CCOCC3)cc2)cc1	-1.92%

Structure (SMILES)	inhibition
O=C(N/N=C1\CCSC1)c1cc(Cl)ccc1O	7.53%
O=C(/C=C/c1c(F)cccc1Cl)Nc1nn[nH]n1	9.19%
COc1ccc(/C(O)=C2/C(=O)C(=O)N(CC3CCCO3)C2c2ccc(OC)c(OC)c2)cc1 (stereo not drawn)	-1.19%
Cc1c(NC(=O)CCC2CCCCC2)cc(C(=O)N2CCOCC2)cc1[N+](=O)[O-]	7.43%
O=C(/C=C/Sc1ncn[nH]1)c1ccc(Cl)cc1	74.3% (active)
Cc1cccc(-c2nc(Nc3ccc(O)cc3)c3ccccc3n2)c1	62.7% (active)
COc1ccc(/C=C(\C#N)C(=O)ONC2=NCCCCC2)cc1	68.2% (active)
Cc1cccc(Oc2c([N+](=O)[O-])c(=O)n(C)c3ccccc23)c1	56% (active)
O=C(CSc1ncn[nH]1)NCc1ccc2c(c1)OCO2	-3.54%
CC(C)c1ccc(S(=O)(=O)NC2CCCC2)cc1	23.4%
Cc1c(NC(=O)c2cc(-c3ccc(Cl)s3)nc3ccccc23)c(=O)n(-c2ccccc2)n1C	25.7%
CC(=O)O[C@H]1c2ccccc2-c2ccccc2[C@@H]1OC(C)=O	21.8%
CC1CCCCC1NC(=O)CCS(=O)(=O)c1cccc2nonc12 (stereo not drawn)	4.3%
CSCCC(NC(=O)COc1ccccc1)C(=O)N(C)CC(=O)Nc1ccc(C)cc1 (stereo not drawn)	8.43%
Cc1ccc(C(=O)COc2cccc(NC(=O)c3ccco3)c2)cc1	54.5% (active)
Cc1ccc2nc(Nc3ccccc3)cc(C)c2c1	57.6% (active)
CCCc1cc(=O)[nH]c(SCC(=O)N2C(C)CCCC2C)n1 (stereo not drawn)	0.431%
O=C(NC(Nc1nc2ccc([N+](=O)[O-])cc2s1)(C(F)(F)F)C(F)(F)F)c1ccccc1	80.5% (active)
Cc1ccccc1N1C(=O)C(Oc2ccc(Cl)cc2)C1CNCC1CCCO1 (stereo not drawn)	32.6%
CC/C(=N\NC(=S)NC(C)C)c1ccc(OC(F)F)cc1	30.3%
Fc1ccccc1-c1cc2cc3c(cc2cn1)OCO3	54.8% (active)
N/C(=N\OC(=O)CCC1CCCCC1)c1ccccn1	30.2%
O=C(Nc1cccc(-c2nc3ncccc3o2)c1)c1ccco1	4.7%
